# Screening results deposited in PubChem BioAssay by several laboratories.
# TWEAK Fn14 block – inhibitors of TWEAK-Fn14 signaling, primary screen, luciferase reporter cells, uHTS; TWEAK-stimulated Fn14 reporter cells, luciferase luminescence, 8 h; inhibition, % at 10 µM; 360,000 tested, 2% active; in the data active means inhibition above about 50%
# HSP90 inh – HSP90 inhibitors, primary screen, cell lysate, luminescence. Heat shock protein HSP 90 (rabbit reticulocyte lysate; luciferase refolding). Rabbit reticulocyte lysate, luciferase refolding luminescence, 3 h. inhibition, % at 5.6 µM. 290,000 tested, 0.91% active. AID 1789, 2009;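 active means inhibition above the screen-wide mean plus 3 SD, computed separately per campaign, cut at about 16% in these data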;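 further: 0% = DMSO wells and 100% = 60 µM geldanamycin wells; inhibitors lower the luminescence because luciferase stays unfolded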
# TROY signal inh – inhibitors of TROY-driven NF-kB signaling, primary screen, Q293 LMP1-TROYcd cells, NF-kB luciferase, uHTS | Q293 LMP1-TROYcd NF-kB luciferase reporter, 4 h | inhibition, % at 10 µM | 360,000 tested, 0.98% active;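 active means compounds whose plate-normalised and pattern-corrected inhibition of the luciferase reporter signal at the single screening dose is 50% or more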
# LGR2 antag – inhibitors of bursicon-induced LGR2 CRE-luciferase signal, primary screen, cell-based, HEK293, CRE-luciferase reporter, bursicon stimulation; 380,000 tested, 0.35% active; bursicon-stimulated, 4 h; inhibition, % at 9.99 µM; Drosophila bursicon receptor LGR2 (rickets); AID 720647, 2013;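 active means drop in luminescence signal, shown as inhibition above about 50% in the replicate tests, limit read from the data, passing the limit was not always enough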;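 further: agonist challenge used bursicon conditioned medium at about half maximal strength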
# Starred values were filed as active, the others as inactive; ? = inconclusive; nt = no result given. Hits are enriched below; roughly 2.2% of the tested compounds scored in any of these assays.
SMILES,TWEAK Fn14 block,HSP90 inh,TROY signal inh,LGR2 antag
COc1cccc(C(C(=O)NC2CCCC2)N(Cc2ccccc2OC)C(=O)c2ccco2)c1 (stereo not drawn),74*,-2,nt,nt
O=C(/C=C/c1ccccc1)Nc1ncn[nH]1,70*,1,-9,-2
COc1ccc(CCn2c(C3CCCCC3)nc3c(c(=O)c4ccccc4n3C)c2=O)cc1,0,2,65*,27
C[C@H]1CN([C@@H](C)CO)C(=O)c2cc(C#Cc3ccccc3)cnc2O[C@@H]1CN(C)C(=O)CN(C)C,nt,nt,nt,-13
Cc1ccc(-c2nnc(-c3ccccc3Br)o2)cc1,57*,14,7,?
N/C(Cc1ccc([N+](=O)[O-])cc1)=N\OC(=O)c1ccc2ccccc2c1,-3,1,59*,nt
COc1ccc(-n2c(Cc3cccn3C)nnc2SCC(=O)Nc2ccccc2OC)cc1,16,-5,-1,1
C[C@H]1CN([C@@H](C)CO)C(=O)Cc2cc(NS(=O)(=O)c3cn(C)cn3)ccc2O[C@@H]1CN(C)Cc1ccncc1,nt,nt,nt,-43
COc1cccc(C(=O)Nc2ccccc2)c1,9,0,-35,nt
Cc1ccc(C(C)NC(=O)Cc2cccs2)cc1C (stereo not drawn),10,3,8,1
CC1CCc2nc3ccccc3c(C(=O)OCC(=O)NC3CCS(=O)(=O)C3)c2C1 (stereo not drawn),2,1,-5,-7
COCC(=O)N1[C@H](C#N)[C@H](c2ccc(C3=CCCCC3)cc2)[C@H]1CO,nt,nt,nt,-17
CC(C)c1nnc(NC(=O)c2nc(S(=O)(=O)Cc3ccccc3)ncc2Cl)s1,94*,8,32,7
O=C(N[C@@H]1CC[C@H](CCNC(=O)C2CCCC2)O[C@H]1CO)c1ccncc1,nt,nt,nt,4
COc1ccc(N2CCCn3c2nc2c3c(=O)n(CCN3CCOCC3)c(=O)n2C)cc1,12,nt,26,nt
Cc1ccc(/C=C2\SC(=S)N(CCCC(=O)Nc3ccc(O)cc3)C2=O)cc1,8,10,-53,-18
CCC(=O)N(C)C[C@@H]1Oc2cc(-c3ccccc3C)ccc2S(=O)(=O)N([C@H](C)CO)C[C@H]1C,nt,nt,nt,7
CCN(CC)c1ccc(N2C(=O)CSC2=S)cc1,72*,-2,-10,35
O=C(NCCC1=CCCCC1)C1CC(=O)N(Cc2ccccc2)C1 (stereo not drawn),95*,-2,5,4
CC1CCc2c(sc(NC(=O)CSc3nc(N)cc(=O)[nH]3)c2C(N)=O)C1 (stereo not drawn),67*,nt,53*,-6
O=C(NCCCSc1ccccc1)c1cc(Cl)ccc1O,55*,-6,37,3
O=C(CNC(=S)N(Cc1ccccc1F)C1CCCCC1)NCCN1CCOCC1,-8,-4,-3,10
COc1ccc(/C=N/NC(=S)Nc2cccc(C(=O)O)c2)cc1,50*,10,-39,75*
O=C(O)c1ccccc1-c1ccc(C=c2sc3nc4cc(Br)cnc4n3c2=O)o1,54*,nt,14,2
CO[C@@H]1CN(C)C(=O)c2ccc(NC(C)=O)cc2OC[C@H](C)N(C(=O)C2CCOCC2)C[C@@H]1C,nt,nt,nt,-1
SMILES,TWEAK Fn14 block,HSP90 inh,TROY signal inh,LGR2 antag
O=C(c1ccncc1)N1C[C@@H]2[C@H](c3ccccc31)[C@@H](CO)N2C(=O)c1ccccn1,nt,nt,nt,6
C[C@H](CO)N1C[C@H](C)[C@@H](CN(C)CC2CCCCC2)Oc2ccc(NC(=O)CCN3CCOCC3)cc2CC1=O,nt,nt,nt,-10
COc1cccc(NC(=O)COC(=O)c2c3c(nc4ccccc24)CCC(C)C3)c1 (stereo not drawn),57*,4,36,nt
COc1ccc(NC(=O)Nc2ccc3c(c2)C(=O)N([C@@H](C)CO)C[C@@H](C)[C@@H](CN(C)C(=O)Cc2ccccc2)OCCCC[C@H](C)O3)cc1,nt,nt,nt,9
O=C(NNC(=S)NCc1ccco1)c1ccccc1Br,3,3,-3,4
FC(F)(F)c1nc(N2CCN(c3ccccc3)CC2)nc2c1CCCCC2,94*,-1,57*,nt
COc1cc(-c2cnc3c(NC(C)=O)cc(-c4ccc(N5CCN(C)CC5)cc4)cn23)cc(OC)c1OC,54*,nt,63*,22
O=C(/C=C/c1ccccc1)Nc1ccc(N2CCCCC2)cc1,-38,-5,-37,-37
COc1ccc(S(=O)(=O)N(C)C[C@@H]2Oc3c(NC(=O)Nc4c(C)noc4C)cccc3C(=O)N([C@H](C)CO)C[C@@H]2C)cc1,nt,nt,nt,9
CCC(=O)N1[C@H](CO)[C@H](c2ccccc2)C12CN(C(=O)c1ccc(F)cc1)C2,nt,nt,nt,9
N#C[C@@H]1[C@H](c2ccc(C#Cc3ccccc3F)cc2)[C@@H](CO)N1C(=O)C1CCCC1,nt,nt,nt,66*
COc1cc(Nc2ccn3nc(-c4ccccc4Cl)cc3n2)cc(OC)c1OC,61*,nt,-7,-49
CS(=O)(=O)n1nc(-c2ccc(Cl)cc2)nc1N,-8,1,-21,-8
Oc1ccc(/C=N/NC(=S)Nc2cccnc2)c(O)c1O,50*,4,-17,4
COCC(=O)N1C[C@@H](C)[C@H](OC)CN(C)C(=O)c2ccc(NC(=O)c3ccc(F)cc3)cc2OC[C@@H]1C,nt,nt,nt,-4
COc1ccccc1NC(=O)N1C[C@@H]2[C@H](c3ccccc31)[C@@H](CO)N2C(=O)c1ccccc1,nt,nt,nt,-14
O=c1oc2ccc(C#CC3(O)CCCCC3)cc2cc1-n1cc(-c2ccccn2)nn1,58*,nt,41,-17
CCCN1C[C@@H](C)[C@H](OC)CN(C)C(=O)c2cc(NC(=O)c3ccc4c(c3)OCO4)ccc2OC[C@H]1C,nt,nt,nt,10
CCn1c2ccccc2c2cc(/C=N/n3cnnc3)ccc21,-45,-3,46,nt
CO[C@H]1CN(C)C(=O)c2ccc(NC(=O)c3ccc(F)cc3)cc2OC[C@H](C)N(C(=O)CN(C)C)C[C@H]1C,nt,nt,nt,20
CCOC(=O)COc1ccccc1/C=C\[N+](=O)[O-],104*,-2,87*,nt
CC(C)(C)OC(=O)NCc1ccc(CNC(=O)c2nc[nH]c2C(=O)NCc2ccc(CNC(=O)OC(C)(C)C)cc2)cc1,48,nt,18,7
Cc1ccc(Nc2nc(CSc3nnc(-c4ccncc4)n3C)cs2)cc1,53*,5,41,10
O=Cc1ccc(OCc2cccc(C(F)(F)F)c2)cc1O,15,-4,30,-25
COc1ccccc1C/C(N)=N/OC(=O)c1cccc([N+](=O)[O-])c1C,90*,-5,-14,-9
CCC(C)c1ccc(NC(=O)COC(=O)CCNC(=O)c2ccco2)cc1 (stereo not drawn),-11,nt,11,-17
O=C(CN1C(=O)c2ccccc2S1(=O)=O)c1ccccc1F,93*,12,78*,73*
NS(=O)(=O)c1ccc(Nc2nc(-c3cccc([N+](=O)[O-])c3)cs2)cc1,36,-6,56*,73*
